# Test results as given in PubChem BioAssay (EPA / NIEHS).
# “And” between values parts separate entries of the source, which are not always exact repeats. Equal values may be shown once. Inconclusive results are not listed. More than one record can exist for a structure, and the calls need not agree. The source made the active and inactive calls. Rule for the calls: active = hit-call score of the fitted dose curve at least 0.9, where 1 is the maximum; inconclusive = response in the unintended direction; inactive = score below 0.9.
# Assay: TOX21_p53_BLA_p3_viability: Viability Assessment in the Tox21 HCT-116 p53 Agonism Beta-lactamase Assay, Phase 3 (AID 2283593);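 note: cells exposed to compound for 16 h before reading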
# From the text: TOX21_p53_BLA_p3 is a cell-based, single-readout assay that uses HCT116, a human intestinal cell line, […] in a 1536-well plate.TOX21_p53_BLA_p3_viability is an assay readout measuring cellular ATP content and detected with CellTiter-Glo Luciferase-coupled ATP quantitation.TOX21_p53_BLA_p3_viability used a type of viability reporter where loss-of-signal activity can be used to understand changes in the cell viability. Furthermore, this assay endpoint can be referred to as a secondary readout, because this assay has produced multiple assay endpoints where this one serves a viability function. To generalize the intended target to other relatable targets, this assay endpoint is annotated to the cell cycle intended target family, where the subfamily is cytotoxicity.
# Thawing Method: Place 14 mL of pre-warmed thaw medium into a 15 mL of conical tub. Remove the vial of cells to be thawed from liquid nitrogen and thaw rapidly by placing at 37C in a water bath with gentle agitation for 1-2 minutes. Decontaminate the vial by wiping with 70% ethanol before opening in a biological safety cabinet. Transfer the vial contents drop-wise into 14 mL of thaw medium in a sterile 15-mL conical tub. Centrifuge cells at 900 rpm for 4 minutes and resuspend in thaw medium. Transfer contents to the T75 tissue culture flask containing Thaw Medium and place flask in a humidified 37C/5% CO2 incubator. Switch to growth medium at first passage.Propagation Method: Aspirate medium, rinse once in DPBS, add 0.25% Trypsin/EDTA and swirl to coat the cell evenly. Add an equal volume of Growth Medium to inactivate Trypsin after 2-3 minutes incubation at 37C. Centrifuge cells at 900 rpm for 4 minutes and resuspend in growth medium. Cell should be passage or fed at least twice a week.Assay Protocol: Harvest cells from culture in growth medium and resuspend in assay medium. 2.2 Dispense 4000 cells/5 uL/well into 1536-well black/clear bottom plates using a Multidrop dispenser. After the cells were incubated at 37C for 5 hours, 23 nL of compounds dissolved in DMSO were transferred to the assay plate by a PinTool resulting in a 217-fold dilution. Incubate the plates for 16 hours at 37C, 5% CO2. Add 1 uL of 6X LiveBLAzer FRET B/G (CCF4-AM) Substrate Mixture to each well using a BioRAPTR dispenser and incubate the plates at room temperature for 2 hours. Measure fluorescence intensity at 460 and 530 nm emission and 405 nm excitation by an Envision detector. Data is expressed as the ratio of 460nm/530nm emissions. Add 4 uL of Cell-titer Glo to each well using BioRAPTR and incubate the plates at room temperature for […]. For cell viability readout that measures cytotoxicity, 4 ul/well of CellTiter-Glo reagent was added into the assay plates using a Flying Reagent Dispenser. After 30 min incubation at room temperature, the luminescence intensity in the plates was measured using a ViewLux plate reader.
Structure (SMILES),outcome,AC50
O=C1OC2(c3ccccc31)c1cc(Br)c(O)c(Br)c1Oc1c2cc(Br)c(O)c1Br,inactive,
CCCOC(=O)c1ccc(O)cc1,inactive,
CC(O)CO (stereo not given),inactive,
CC(=O)NC1(c2cccc(F)c2)CCN(CC[C@@]2(c3ccc(Cl)c(Cl)c3)CN(c3ccccc3)C(=O)CO2)CC1,,66.9 µM (active)
CC1=C(/C=C/C(C)=C/C=C/C(C)=C/C(=O)O)C(C)(C)CCC1,inactive,47.8 µM (active)
CCCCCCC(=O)O,inactive,
N#C[C@@H]1CC(F)(F)CN1C(=O)CNC1CC2CCC(C1)N2c1ncccn1 (stereo not given in full),inactive,
CCc1ccc(CCOc2ccc(CC3SC(=O)NC3=O)cc2)nc1 (stereo not given),inactive,
O=c1c(-c2ccc(O)cc2)coc2cc(O)ccc12,inactive,
CC(C)(C)c1ccc(O)c(C(C)(C)C)c1,,63.6 µM (active) and 86.7 µM (active)
ClC1=C(Cl)C(Cl)(Cl)C(Cl)=C1Cl,,5.7 µM (active) and 3.42 µM (active)
CCCCCCCCCCCCCCCS(=O)(=O)Oc1ccccc1,inactive,
CC(C)(C)CC(C)(C)c1ccc(O)c(-n2nc3ccccc3n2)c1,inactive,38.6 µM (active)
Cc1cc(C)c(O)c(C)c1,inactive,
CCCCCCCCCCCCCC[N+](C)(C)C,inactive,37.5 µM (active)
Nc1cccc2c(N)cccc12,inactive,
CCCCCCCCC(=O)O,inactive,
CN(C)C=O,inactive,
CC[C@H](c1ccc(O)cc1)[C@@H](CC)c1ccc(O)cc1,inactive,

Structure (SMILES),outcome,AC50
COc1ccc([N+](=O)[O-])cc1N,inactive,
CCC(C)(C)C1CCC(O)CC1 (stereo not given),inactive,
CCCOc1sc(C(=O)N2CCC(c3cc(CN)ccc3F)CC2)c(C)c1Br,,80 µM (active)
CCCCCCCC(=O)O,inactive,
Oc1cccc(O)c1,inactive,
C=C(C)C(=O)OCCC(F)(F)C(F)(F)C(F)(F)C(F)(F)C(F)(F)C(F)(F)F,inactive,
NC(=O)N1C(=O)C(C(=O)c2cc(Cl)cs2)c2cc(F)c(Cl)cc21 (stereo not given),inactive,
CN1CCN(c2ccccc2/C=C2\SCCN(c3ccc(Cl)c(Cl)c3)C2=O)CC1,,77.6 µM (active)
c1ccc2cc3c(ccc4ccccc43)cc2c1,inactive,
CC(C)(C)c1cc(C(C)(C)C)c(O)c(C(C)(C)C)c1,inactive,
CCN(CC)CCNc1ccc(CNC=O)c2sc3ccc(OC)cc3c(=O)c12,inactive,
Cc1ccc(S(=O)(=O)O)c(C)c1,inactive,
CCCCCCCCCCCCN1CCCC1=O,,69.8 µM (active)
O=C(O)Cc1cc(I)c(Oc2cc(I)c(O)c(I)c2)c(I)c1,,46.1 µM (active)
CC(=O)CC(C)(C)O,inactive,
Cc1oc(-c2ccccc2)nc1CCOc1ccc(C[C@H](Nc2ccccc2C(=O)c2ccccc2)C(=O)O)cc1,,10.7 µM (active)
C[C@@H]1C[C@H]2[C@@H]3CCC4=CC(=O)C=C[C@]4(C)[C@@]3(F)[C@@H](O)C[C@]2(C)[C@@]1(O)C(=O)COP(=O)(O)O,inactive,
CCCCC(CC)COC(=O)CCCCC(=O)OCC(CC)CCCC (stereo not given),inactive,
